# Records with an inconclusive call do not appear. Calls of active or inactive are those of the source. Calls follow the shape of the dose curve; as a rule, active = well fitted cell-killing curve with a large enough effect; inconclusive = small, poorly fitted or top-dose-only effect, or effect the other way; inactive = no such curve, though single readings can be large or run the other way.
# Test: Quantitative High-Throughput drug screen in 47 multiple myeloma cell lines against the NCATS MIPE library collection: OCIMY1_PLB cell viability assay (AID 1918979); also: nearly all actives have a fitted effect of over 35% in size
# Details: OCI-MY1 myeloma viability, CellTiter-Glo ATP, 48 h; series mostly up to 45.8 µM; viability: at the top concentration
# Source text: PI: Beverly A. Mock Ph.D.
# Laboratory of Cancer Biology and Genetics,
# Center for Cancer Research, National Cancer Institute,
# National Institute of Health, Bethesda, Maryland
# Drug resistance and disease progression are common in multiple myeloma (MM) patients, underscoring the need for new therapeutic combinations. […] We hypothesized that effective combinations would reduce MYC expression and enhance p16 activity. […] These preclinical data identify potentially useful drug combinations for evaluation in drug-resistant MM and reveal potential mechanisms of combined drug sensitivity.
# Described herein is the primary MIPE qHTS used to cherrypick compounds. Validated compounds were then further tested for potential synergistic activiy.
# [1] Peat TJ, Gaikwad SM, Dubois W, Gyabaah-Kessie N, Zhang S, Gorjifard S, Phyo Z, Andres M, Hughitt VK, Simpson RM, Miller MA, Girvin AT, Taylor A, Williams D, D'Antonio N, Zhang Y, Rajagopalan A, Flietner E, Wilson K, Zhang X, Shinn P, Klumpp-Thomas C, McKnight C, Itkin Z, Chen L, Kazandijian D, Zhang J, Michalowski AM, Simmons JK, Keats J, Thomas CJ, Mock BA. Drug combinations identified by high-throughput screening promote cell cycle transition and upregulate Smad pathways in myeloma. Cancer Lett. 2023 Aug 1;568:216284. doi: 10.1016/j.canlet.2023.216284. Epub 2023 Jun 24. PMID: 37356470; PMCID: PMC10408729.
# SEQUENCE No. (e.g., 1, 2, 3, etc.); […] (e.g., Cells, Incubation, Reagent, etc.); VALUE and DESCRIPTION.
# 1; Cells; 5 uL; white, solid bottom 1536-well Greiner assay plate.
# 2; Compounds; 23 nL; Kalypsis pin tool (Wako USA) equipped with a 1536-well pin head to transfer to the assay plates.
# 3; Incubation; 48 hours; 37C incubation.
# 4; Reagent;5uL; CellTiter Glo (Promega).
# 5; Detector; 425V; Luminescence; Viewlux PerkinElmer.
# NOTES (numbers refer to Sequence numbers above)
# 1. The cell-based screening methods employed in this study were like those previously published. Briefly, the corresponding myeloma cell lines were screened in 1,536-well plates with 500 cells, 5-uL per well for inhibition of cell viability (assessed by measuring ATP levels with CellTiterGlo).
# 2. NCATS MIPE 4.0 library of approved and investigational drugs were added using the Kalypsis pin tool. Wells treated with DMSO only for 100% viability and media only for 0% viability were used as controls.
# 3. The assay plates were covered and incubated for 48 hours in a 37C, 5% CO2 incubator with controlled humidity.
# 4. After 48 hours, CellTilter-GloTM luminescent substrate mix (Promega) reagent was added to the assay plate and plates we incubated for 5 min at room temperature.
# 5. Signal was measured as median relative luminescence units on a ViewLux (PerkinElmer) multiplate reader.
# [1] Heske CM, Davis MI, Baumgart JT, Wilson K, Gormally MV, Chen L, Zhang X, Ceribelli M, Duveau DY, Guha R, Ferrer M, Arnaldez FI, Ji J, Tran HL, Zhang Y, Mendoza A, Helman LJ, Thomas CJ. Matrix Screen Identifies Synergistic Combination of PARP Inhibitors and Nicotinamide Phosphoribosyltransferase (NAMPT) Inhibitors in Ewing Sarcoma. Clin Cancer Res. 2017 Dec 1;23(23):7301-7311. doi: 10.1158/1078-0432.CCR-17-1121. Epub 2017 Sep 12. PMID: 28899971; PMCID: PMC6636827.
# Potency is read from the fitted curve at half-maximal effect.
SMILES,viability,Potency
CC(C)(C#N)c1cc(Cn2cncn2)cc(C(C)(C)C#N)c1,104% (inactive),–
CNNCc1ccc(C(=O)NC(C)C)cc1,111% (inactive),–
CCOC(=O)c1ccc(OC(=O)CCCCCN=C(N)N)cc1,107% (inactive),–
CCOC(=O)c1ccc(C#Cc2ccc3c(c2)C(C)(C)CCS3)nc1,106% (inactive),–
CCCc1cc(C(N)=S)ccn1,119% (inactive),–
Cc1oc(=O)oc1CN1CCN(c2cc3c(cc2F)c(=O)c(C(=O)O)c2n3C(C)S2)CC1 (stereo not given),97.2% (inactive),–
COc1ccc(-c2ccc3cc(C(=O)O)ccc3c2)cc1C12CC3CC(CC(C3)C1)C2,123% (inactive),–
NC(=O)c1ccc2[nH]ccc2c1,103% (inactive),–
Cc1cccc(Nc2ccncc2S(=O)(=O)NC(=O)NC(C)C)c1,120% (inactive),–
NS(=O)(=O)c1cc2c(cc1Cl)NC(C(Cl)Cl)NS2(=O)=O (stereo not given),113% (inactive),–
COc1ccc2c(c1)c(CC(=O)OCC(=O)O)c(C)n2C(=O)c1ccc(Cl)cc1,116% (inactive),–
NC(=O)c1cccnc1,113% (inactive),–
COc1nc(N)nc2c1ncn2[C@@H]1O[C@H](CO)[C@@H](O)[C@@H]1O,101% (inactive),–
Nc1nc(F)nc2c1ncn2[C@@H]1O[C@H](CO)[C@@H](O)[C@@H]1O,–,0.469 µM (active)
CCN(C)C(=O)Oc1cccc([C@H](C)N(C)C)c1,126% (inactive),–
COc1cc([C@@H]2c3cc4c(cc3[C@H](O)[C@H]3COC(=O)[C@H]23)OCO4)cc(OC)c1OC,44.7% (inactive),–
CN1CCN(c2c(F)cc3c(=O)c(C(=O)O)cn4c3c2OCN4C)CC1,109% (inactive),–
COC(c1ccccc1)(c1ccccc1)[C@H](Oc1nc(C)cc(C)n1)C(=O)O,118% (inactive),–
NNC(=O)c1ccncc1,111% (inactive),–
Cn1nnc2c(C(N)=O)ncn2c1=O,128% (inactive),–

SMILES,viability,Potency
Nc1nc(=S)c2[nH]cnc2[nH]1,–,8.33 µM (active)
C#CCN[C@@H]1CCc2ccccc21,108% (inactive),–
NC(=O)c1cccc(N)c1,123% (inactive),–
O=S(=O)(c1cccc2cnccc12)N1CCCNCC1,105% (inactive),–
CCCOc1ccc(C(=O)OCCN(CC)CC)cc1N,112% (inactive),–
CN(C)CCc1c[nH]c2ccc(C[C@H]3COC(=O)N3)cc12,96.7% (inactive),–
CCc1cc(C(N)=S)ccn1,119% (inactive),–
CNS(=O)(=O)Cc1ccc2[nH]cc(CCN(C)C)c2c1,124% (inactive),–
CC(N)C12CC3CC(CC(C3)C1)C2 (stereo not given),108% (inactive),–
Nc1[nH]c(=O)ncc1F,119% (inactive),–
CC[C@H](NC(C)C)[C@H](O)c1ccc(O)c2[nH]c(=O)ccc12,115% (inactive),–
O=S(=O)(O)CCS,121% (inactive),–
O=P(O)(O)C(O)(Cc1cccnc1)P(=O)(O)O,122% (inactive),–
CC(C)(C)C(=O)OCOP(=O)(COCCn1cnc2c(N)ncnc21)OCOC(=O)C(C)(C)C,–,11.8 µM (active)
CCN(CC)CC#CCOC(=O)C(O)(c1ccccc1)C1CCCCC1 (stereo not given),109% (inactive),–
NCCCC(O)(P(=O)(O)O)P(=O)(O)O,114% (inactive),–
COc1cnc(NS(=O)(=O)c2ccc(N)cc2)nc1,113% (inactive),–
CN(CCOc1ccc(CC2SC(=O)NC2=O)cc1)c1ccccn1 (stereo not given),107% (inactive),–
S=P(N1CC1)(N1CC1)N1CC1,111% (inactive),–
Cc1ccc(S(=O)(=O)N[C@@H](Cc2ccccc2)C(=O)CCl)cc1,–,23.5 µM (active)
